In PubChem BioAssay one finds composite z-score and z-score data, which are given here for five compounds.

The source made the active and inactive calls.

For experiment [1], the system named is PRMT1 (protein arginine N-methyltransferase 1). In words: PRMT1 binders on small-molecule microarrays, primary screen, biochemical, small-molecule microarray, 635 nm fluorescence (AID 1088).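 Note: binding of Prmt1 protein to compounds spotted on small-molecule microarray slides.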 The settings on record: small-molecule microarray binding, higher = more signal.
Experiment [2] is described as follows: yeast growth modulation, basal conditions, primary screen, YJM789 clinical isolate, OD600, 24 h (AID 1089).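 Note: growth of clinical yeast isolate S. cerevisiae YJM 789 seeded 1000 cells per well; test concentration not given here.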 The settings on record: S. cerevisiae YJM789 growth, higher = more signal, called active from +8 up or from −8 down.
Experiment [3] in a line: fission yeast growth modulation, primary screen, strain 972, OD600, 24 h, no modulator (AID 1090).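 Note: basal condition with compound alone and no growth modifier present; test concentration not given here.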 The following applies: S. pombe 972 growth, higher = more signal, called active from +8 up or from −8 down.
Experiment [4] is described as follows: S. cerevisiae growth modulation with rapamycin, primary screen, strain BY4716, OD600, 96 h (AID 1091). Note: test concentration not given here. The settings on record: higher = more signal, called active from +8 up or from −8 down.
The target in experiment [5] is Torsin-1A-interacting protein 2 (Homo sapiens) (UniProt Q8NFQ8). In words: LULL1 binders on small-molecule microarray, primary screen, cell lysate, human LULL1 lysate, 635/667 nm fluorescence (AID 1092).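 Note: probe is lysate of COS7 cells overexpressing human LULL1; score merges per-feature 667 nm fluorescence with signal-to-noise.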 The following applies: hLULL1 lysate binding, 635 nm fluorescence, higher = more signal.
Torsin-1A-interacting protein 2 (Homo sapiens), sequence (Q8NFQ8 whole entry, looked up): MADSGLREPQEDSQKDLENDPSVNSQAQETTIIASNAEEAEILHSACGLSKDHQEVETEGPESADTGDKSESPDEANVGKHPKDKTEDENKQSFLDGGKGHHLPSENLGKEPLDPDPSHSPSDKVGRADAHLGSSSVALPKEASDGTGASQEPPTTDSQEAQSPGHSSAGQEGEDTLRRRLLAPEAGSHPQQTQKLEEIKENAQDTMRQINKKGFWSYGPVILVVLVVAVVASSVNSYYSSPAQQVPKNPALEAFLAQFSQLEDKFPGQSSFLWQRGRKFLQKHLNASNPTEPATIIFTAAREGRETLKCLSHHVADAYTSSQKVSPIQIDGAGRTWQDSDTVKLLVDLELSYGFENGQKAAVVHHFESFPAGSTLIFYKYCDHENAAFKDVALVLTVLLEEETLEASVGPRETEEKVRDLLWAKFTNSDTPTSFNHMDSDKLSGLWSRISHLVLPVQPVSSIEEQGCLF
Experiment [6] in a line: E. coli growth modulation, two-sided OD650, primary screen, E. coli filamentation project, strain DRC41, 24 h (AID 1093).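 Note: MC1000 strain lacking acrAB efflux and sulA so SOS filamentation is blocked; test concentration not given here.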 The following applies: OD650, 24 h, higher = more signal, called active from +8 up or from −8 down.
The nature of experiment [7]: small-molecule microarray binders of probe aLefty2, primary screen, biochemical, biotinylated probe, 635/667 nm fluorescence (AID 1094).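 Note: score merges spot fluorescence near 667 nm with spot signal-to-noise ratio.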 The settings on record: higher = more signal.
Experiment [8] has as its system Noggin (protein binding on small-molecule microarray). In words: Noggin binders on small-molecule microarray, primary screen, biochemical, 635/667 nm fluorescence (AID 1095).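 Note: score merges 667 nm feature fluorescence with signal to noise over triplicate slides.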 The settings on record: 635 nm fluorescence, higher = more signal.
Experiment [9] addresses Neurogenic locus notch homolog protein 3 (Homo sapiens) (UniProt Q9UM47). The experiment can be described thus: NOTCH3 binders on small-molecule microarray, primary screen, biochemical, 635/667 nm fluorescence (AID 1096). The following applies: NOTCH3 binding, 635 nm fluorescence, higher = more signal.
Experiment [10] is described as follows: small-molecule microarray binders of probe aEGFR, primary screen, biochemical, biotinylated probe, 635/667 nm fluorescence (AID 1097).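 Note: probe is a biotinylated anti-EGFR antibody binding compounds printed on slides; score combines fluorescence near 667 nm and signal to noise of each spot.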 The settings on record: higher = more signal.
Experiment [11] concerns Plasmodium falciparum Sir2 (PF13_0152, Sir2A). The experiment can be described thus: pfSir2 binders on small-molecule microarrays, primary screen, biochemical, small-molecule microarray, 635 nm fluorescence (AID 1098).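 Note: score merges spot fluorescence intensity with its signal-to-noise ratio.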 The settings on record: small-molecule microarray binding, fluorescence 635 nm; higher = more signal.
Experiment [12] in a line: small-molecule microarray binders of probe aDKK1, primary screen, biochemical, biotinylated probe, 635/667 nm fluorescence (AID 1099).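 Note: score merges 667nm spot fluorescence with signal to noise across triplicate slides; reference of the scale not given here.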 The following applies: higher = more signal.
Experiment [13] is described as follows: small-molecule microarray binders of probe aCHRDL2, primary screen, biochemical, biotinylated probe, 635/667 nm fluorescence (AID 1100). The settings on record: higher = more signal.
Experiment [14] in a line: splicing luciferase reporter signal modulators, primary screen, spliceosome inhibition project, cell-based, HEK293, splice +/- reporter (AID 1101).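 Note: HEK293 cells carrying a splicing-competent luciferase reporter gene; test concentration not given here.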 The following applies: luminescence, 24 h, higher = more signal, called active from +8 up or from −8 down. (Reporter assays use an easily measured gene product as a stand-in for the process of interest.)
Experiment [15] concerns the target Fibroblast growth factor 10 (Homo sapiens) (UniProt O15520). In words: FGF10 binders on small-molecule microarrays, primary screen, biochemical, small-molecule microarray, 635 nm fluorescence (AID 1102). The following applies: FGF10 binding, fluorescence 635 nm, higher = more signal.
The subject of experiment [16] is glycogen synthase kinase-3 (GSK3A per assay name; protocol says GSK3B). The experiment can be described thus: GSK3 binders on small-molecule microarrays, primary screen, biochemical, small-molecule microarray, 635 nm fluorescence, GSK3A (AID 1103). Note: the record names both GSK3A and GSK3B. The settings on record: small-molecule microarray binding, fluorescence 635 nm; higher = more signal.
Experiment [17] addresses Epidermal growth factor receptor (Homo sapiens) (UniProt P00533). In words: EGFR binders on small-molecule microarrays, primary screen, biochemical, small-molecule microarray, 635 nm fluorescence (AID 1104).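 Note: score merges 667 nm emission intensity with spot signal to noise over triplicate slides.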 The following applies: EGFR binding, higher = more signal.
Experiment [18] deals with Follistatin-related protein 3 (Homo sapiens) (UniProt O95633). The experiment can be described thus: FSTL3 binders on small-molecule microarrays, primary screen, biochemical, small-molecule microarray, 635 nm fluorescence (AID 1105).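 Note: score merges emission near 667 nm and signal to noise per printed spot across three slides.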 The settings on record: FSTL3 binding, higher = more signal.
Follistatin-related protein 3 (Homo sapiens), sequence (O95633 whole entry, looked up): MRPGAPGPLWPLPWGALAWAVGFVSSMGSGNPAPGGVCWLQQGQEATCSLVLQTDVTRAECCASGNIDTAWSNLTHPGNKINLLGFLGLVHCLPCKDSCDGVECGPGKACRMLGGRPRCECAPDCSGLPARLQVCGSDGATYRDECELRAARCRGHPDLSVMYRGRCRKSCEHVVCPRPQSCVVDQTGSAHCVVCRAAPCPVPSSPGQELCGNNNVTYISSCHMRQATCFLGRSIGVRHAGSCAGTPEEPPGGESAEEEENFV
For experiment [19], the target named is Dickkopf-related protein 1 (Homo sapiens) (UniProt O94907). The experiment can be described thus: DKK1 binders on small-molecule microarrays, primary screen, biochemical, small-molecule microarray, 635 nm fluorescence scan (AID 1106).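 Note: score merges emission near 667 nm with signal to noise over three replicate slides.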 The settings on record: DKK1 binding, higher = more signal.
Dickkopf-related protein 1 (Homo sapiens), sequence (O94907 whole entry, looked up): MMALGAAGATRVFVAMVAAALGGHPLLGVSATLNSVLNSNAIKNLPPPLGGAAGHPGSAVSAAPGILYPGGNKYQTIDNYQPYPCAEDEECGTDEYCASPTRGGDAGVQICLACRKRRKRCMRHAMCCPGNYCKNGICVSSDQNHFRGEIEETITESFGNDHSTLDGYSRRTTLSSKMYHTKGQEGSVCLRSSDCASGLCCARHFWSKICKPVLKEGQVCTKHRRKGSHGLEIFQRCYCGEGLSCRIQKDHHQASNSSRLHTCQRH
Experiment [20] deals with Inhibin beta A chain (activin A). The experiment can be described thus: INHBA (activin A) binders on microarrays, primary screen, biochemical, small-molecule microarray, 635 nm fluorescence scan (AID 1107).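 Note: mouse activin A protein probed at 4.33 µg/mL on printed slides; score merges bound-protein fluorescence near 667 nm with spot signal-to-noise.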 The settings on record: small-molecule microarray binding, higher = more signal.

Epidermal growth factor receptor (Homo sapiens), sequence (P00533 whole entry, looked up): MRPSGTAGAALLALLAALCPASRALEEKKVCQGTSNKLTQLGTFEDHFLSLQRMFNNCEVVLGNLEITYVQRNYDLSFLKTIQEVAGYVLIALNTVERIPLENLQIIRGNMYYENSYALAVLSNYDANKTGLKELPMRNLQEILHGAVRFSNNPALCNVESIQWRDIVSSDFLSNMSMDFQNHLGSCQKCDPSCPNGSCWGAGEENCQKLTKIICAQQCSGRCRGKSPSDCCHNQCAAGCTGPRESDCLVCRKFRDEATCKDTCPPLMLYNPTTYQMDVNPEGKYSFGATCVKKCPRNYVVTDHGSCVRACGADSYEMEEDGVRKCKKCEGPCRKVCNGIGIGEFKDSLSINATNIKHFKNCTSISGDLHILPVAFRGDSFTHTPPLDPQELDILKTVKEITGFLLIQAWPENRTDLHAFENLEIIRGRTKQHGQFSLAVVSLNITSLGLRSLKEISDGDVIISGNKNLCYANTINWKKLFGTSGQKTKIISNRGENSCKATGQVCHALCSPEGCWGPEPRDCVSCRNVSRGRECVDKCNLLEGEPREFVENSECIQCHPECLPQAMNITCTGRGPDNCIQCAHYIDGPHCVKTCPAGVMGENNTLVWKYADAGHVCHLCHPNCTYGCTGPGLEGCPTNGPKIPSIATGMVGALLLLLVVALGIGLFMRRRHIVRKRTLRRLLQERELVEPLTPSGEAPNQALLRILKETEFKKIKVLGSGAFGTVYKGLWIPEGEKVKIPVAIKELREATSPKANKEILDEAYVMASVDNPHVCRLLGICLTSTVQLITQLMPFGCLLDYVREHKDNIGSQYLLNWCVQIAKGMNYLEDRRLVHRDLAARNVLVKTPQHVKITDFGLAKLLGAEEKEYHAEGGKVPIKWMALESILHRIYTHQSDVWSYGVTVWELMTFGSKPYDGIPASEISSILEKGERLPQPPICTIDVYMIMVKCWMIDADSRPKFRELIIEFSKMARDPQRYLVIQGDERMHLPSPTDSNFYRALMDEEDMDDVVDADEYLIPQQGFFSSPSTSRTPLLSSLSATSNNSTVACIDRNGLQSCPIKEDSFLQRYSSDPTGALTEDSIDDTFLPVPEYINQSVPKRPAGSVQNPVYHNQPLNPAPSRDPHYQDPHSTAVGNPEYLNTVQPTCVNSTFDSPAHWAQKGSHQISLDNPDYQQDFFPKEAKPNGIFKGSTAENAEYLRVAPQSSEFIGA
Fibroblast growth factor 10 (Homo sapiens), sequence (O15520 whole entry, looked up): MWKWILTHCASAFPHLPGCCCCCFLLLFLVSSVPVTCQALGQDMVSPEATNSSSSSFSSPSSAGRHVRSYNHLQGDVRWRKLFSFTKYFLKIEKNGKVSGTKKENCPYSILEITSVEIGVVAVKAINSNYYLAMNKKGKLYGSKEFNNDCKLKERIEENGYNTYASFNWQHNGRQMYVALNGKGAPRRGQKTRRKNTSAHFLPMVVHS
Neurogenic locus notch homolog protein 3 (Homo sapiens), sequence (Q9UM47 whole entry, looked up): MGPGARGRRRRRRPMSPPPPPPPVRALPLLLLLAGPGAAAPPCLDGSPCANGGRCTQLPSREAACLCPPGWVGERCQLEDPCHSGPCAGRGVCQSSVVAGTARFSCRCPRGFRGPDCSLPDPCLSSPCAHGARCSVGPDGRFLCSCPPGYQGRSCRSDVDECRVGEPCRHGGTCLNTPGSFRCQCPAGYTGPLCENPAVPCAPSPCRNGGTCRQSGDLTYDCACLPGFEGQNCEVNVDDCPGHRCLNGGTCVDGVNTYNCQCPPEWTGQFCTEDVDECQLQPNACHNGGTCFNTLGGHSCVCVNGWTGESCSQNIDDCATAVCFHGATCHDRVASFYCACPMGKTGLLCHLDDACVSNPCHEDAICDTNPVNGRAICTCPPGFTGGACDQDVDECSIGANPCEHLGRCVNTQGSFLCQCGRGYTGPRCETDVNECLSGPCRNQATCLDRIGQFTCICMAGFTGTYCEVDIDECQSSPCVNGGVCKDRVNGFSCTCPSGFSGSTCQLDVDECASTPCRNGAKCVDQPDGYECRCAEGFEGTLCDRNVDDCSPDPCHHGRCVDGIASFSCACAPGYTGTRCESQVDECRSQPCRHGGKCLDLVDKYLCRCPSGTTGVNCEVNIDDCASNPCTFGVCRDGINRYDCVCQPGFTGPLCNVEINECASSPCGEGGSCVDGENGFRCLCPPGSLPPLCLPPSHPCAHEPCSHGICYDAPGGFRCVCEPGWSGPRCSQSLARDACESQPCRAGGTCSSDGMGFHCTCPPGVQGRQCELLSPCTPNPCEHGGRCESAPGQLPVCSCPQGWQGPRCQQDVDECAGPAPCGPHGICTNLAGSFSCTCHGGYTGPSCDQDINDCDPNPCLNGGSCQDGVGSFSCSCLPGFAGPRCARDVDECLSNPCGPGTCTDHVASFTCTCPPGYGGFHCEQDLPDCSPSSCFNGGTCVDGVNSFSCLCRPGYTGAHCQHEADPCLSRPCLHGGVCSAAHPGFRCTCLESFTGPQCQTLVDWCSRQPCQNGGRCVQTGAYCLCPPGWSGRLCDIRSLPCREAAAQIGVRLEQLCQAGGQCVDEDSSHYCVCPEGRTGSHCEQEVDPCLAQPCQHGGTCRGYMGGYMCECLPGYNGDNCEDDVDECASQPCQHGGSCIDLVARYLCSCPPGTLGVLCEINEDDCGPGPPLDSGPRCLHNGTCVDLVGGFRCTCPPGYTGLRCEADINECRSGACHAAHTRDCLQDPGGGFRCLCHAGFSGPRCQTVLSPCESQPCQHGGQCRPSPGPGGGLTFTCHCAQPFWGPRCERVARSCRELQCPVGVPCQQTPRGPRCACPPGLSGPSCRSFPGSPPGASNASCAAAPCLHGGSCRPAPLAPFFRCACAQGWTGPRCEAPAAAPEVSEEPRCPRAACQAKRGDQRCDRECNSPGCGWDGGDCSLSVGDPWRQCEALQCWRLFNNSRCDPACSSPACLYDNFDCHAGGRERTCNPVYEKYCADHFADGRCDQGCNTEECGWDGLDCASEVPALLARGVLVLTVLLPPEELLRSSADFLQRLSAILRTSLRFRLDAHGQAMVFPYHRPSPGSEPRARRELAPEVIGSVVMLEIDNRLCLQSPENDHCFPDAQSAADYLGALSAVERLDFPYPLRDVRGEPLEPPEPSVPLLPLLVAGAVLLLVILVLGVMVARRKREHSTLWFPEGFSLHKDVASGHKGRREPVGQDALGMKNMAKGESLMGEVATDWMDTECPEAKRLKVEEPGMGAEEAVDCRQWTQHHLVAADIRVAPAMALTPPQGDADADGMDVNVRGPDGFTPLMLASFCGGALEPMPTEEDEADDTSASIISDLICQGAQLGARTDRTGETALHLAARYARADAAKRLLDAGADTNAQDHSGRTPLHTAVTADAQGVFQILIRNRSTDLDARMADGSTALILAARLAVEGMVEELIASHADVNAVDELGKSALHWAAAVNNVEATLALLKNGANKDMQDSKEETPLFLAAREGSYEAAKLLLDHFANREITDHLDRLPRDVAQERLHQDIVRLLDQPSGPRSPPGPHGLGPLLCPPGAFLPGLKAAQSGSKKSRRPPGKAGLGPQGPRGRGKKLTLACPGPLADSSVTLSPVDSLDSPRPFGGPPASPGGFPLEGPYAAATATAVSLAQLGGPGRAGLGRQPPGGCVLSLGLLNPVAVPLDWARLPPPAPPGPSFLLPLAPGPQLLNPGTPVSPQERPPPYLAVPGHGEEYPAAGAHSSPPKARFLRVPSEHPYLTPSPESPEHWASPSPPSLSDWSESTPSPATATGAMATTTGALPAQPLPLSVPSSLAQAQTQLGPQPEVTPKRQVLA

`Cc1ccc(S[C@]2(C(=O)NC(C)C)CC(=O)N(C3Cc4ccccc4C3)[C@@H]2c2ccc(CO)cc2)cc1`: the composite z-score is 1.53 in experiment [1]; 2.95 in [5]; -0.222 in experiment [7]; -0.0057 in [8]; 0.506 in [9]; -0.308 in experiment [10]. Besides, the composite z-score in [11] was 1.24; in experiment [12] it was -0.786; in [13], 0.556; in experiment [15] it was -0.258; in experiment [16] it was -0.106; in [17] it was -0.544. For the same compound, the composite z-score was -0.0429 in experiment [18], -1.2 in experiment [19] and -0.215 in experiment [20]. Moreover, the z-score in [2] was 0.106 (inactive); in [3] it was -1.65 (inactive); in experiment [4] it was -0.517 (inactive); in experiment [6] it was -2.16 (inactive); in experiment [14] it was -1.15 (inactive).
Turning to `NC(=O)[C@H]1[C@@H]2C(=O)O[C@@H](c3ccccc3)[C@@H](c3ccccc3)N2[C@@H](c2ccc(O)cc2)[C@]12C(=O)Nc1ccc(C#CCCO)cc12`, the composite z-score in experiment [1] is -0.484; in experiment [5], 0.497; in experiment [7], -0.05; in experiment [8], -1.02; in experiment [9], -0.714; in experiment [10], -0.112. Also, the composite z-score in [11] was 1.61; in experiment [12], -0.0626; in experiment [13], 0.604; in [15], -0.187; in experiment [16] it was -1.6; in experiment [17], -1.52. Moreover, the composite z-score is -0.681 in [18], -0.889 in experiment [19] and -0.142 in [20]. Moreover, the z-score in [2] is -0.178 (inactive); in [3], -0.196 (inactive); in experiment [4], -0.503 (inactive); in experiment [6], 0.0528 (inactive); in experiment [14], -0.205 (inactive).
As for `C=C(CCCC)/C(=C/C[C@@H](OC(=O)c1ccncc1)c1ccc(CO)o1)c1cnc2ccccc2c1`, the composite z-score in experiment [1] came out at 1.54; in experiment [5], 2.54; in [7], 0.0561; in experiment [8], 1.64; in [9] it was 1.02; in [10], 0.0071. Also, the composite z-score in experiment [11] was 0.201; in experiment [12], 0.144; in [13] it was -0.524; in [15], 1.48; in [16], 1.32; in [17], 1.36. Besides, the composite z-score in [18] amounted to 1.62; in experiment [19] it was 1.53; in [20], 1.82. Moreover, the z-score in experiment [2] is 0.396 (inactive); in experiment [3], -2.43 (inactive); in experiment [4], 0.322 (inactive); in [6], 1.25 (inactive); in experiment [14] it was 0.0419 (inactive).
Regarding `CCCC[C@@H]1C[C@H]1[C@@H](NC(=O)c1cccs1)c1ccc(Cl)cc1`, the composite z-score in [1] is -0.117; in experiment [5] it was 0.795; in [7], -0.168; in experiment [8], -1.69; in experiment [9] it was -1.73; in experiment [10], -0.288. Further, the composite z-score in experiment [11] is 0.509; in experiment [12], 0.517; in [13], 0.943; in experiment [15], -1.5; in experiment [16], -1.13; in experiment [17], -1.34. For the same compound, the figures for the composite z-score in experiment [18], in experiment [19] and in [20] were -2.23, -1.75 and 0.269, respectively. In addition, the z-score was -0.0596 (inactive) in [2]; 0.806 (inactive) in [3]; 0.413 (inactive) in [4]; -1 (inactive) in [6]; -2.23 (inactive) in experiment [14].
On to `C[C@H]1C2[C@H](Cc3ccccc3)NC(=O)[C@]23C(=O)N[C@H](Cc2ccccc2)C(=O)N[C@@H](Cc2ccccc2)C(=O)NC/C=C\C/C=C/C3[C@@H]2O[C@]12C` (stereo not given in full), for which the composite z-score in [1] is -0.0599; in experiment [5] it was 0.168; in experiment [7], -0.0882; in experiment [8] it was -0.152; in experiment [9] it was 0.367; in [10], -0.113. The composite z-score was 0.0468 in experiment [11]; -0.315 in [12]; -0.202 in experiment [13]; 0.345 in experiment [15]; -0.256 in experiment [16]; -0.228 in experiment [17]. The composite z-score came to 0.223 in experiment [18], 0.409 in [19] and 1.16 in [20]. The z-score in [2] was -0.371 (inactive); in experiment [3], -0.246 (inactive); in experiment [4], -0.639 (inactive); in [6] it was 1.25 (inactive); in [14], -0.148 (inactive).
